# Shown are actives, neighbours in structure and some others; about 4.7% of the full set was active somewhere.
# TRHR agonist: activates the human TRH receptor | P34981 | TRHR cells, calcium flux fluo-8, FDSS agonist mode | activation, % at 2 µM | 360,000 tested, 0.18% active | AID 493084
#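 Fluo-8-loaded TRHR cells; 10 s baseline, compound added, kinetic Ca2+ fluorescence read 1/s, agonist mode.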
# D1 PAM: enhances dopamine response at the human D1 receptor. P21728. HEK293 TREx D1 cells, calcium flux, dopamine EC20 potentiation. potentiation, % at 10 µM. 360,000 tested, 0.036% active; in the data active = potentiation above about 30%
# Target sequence (P21728 whole entry, looked up): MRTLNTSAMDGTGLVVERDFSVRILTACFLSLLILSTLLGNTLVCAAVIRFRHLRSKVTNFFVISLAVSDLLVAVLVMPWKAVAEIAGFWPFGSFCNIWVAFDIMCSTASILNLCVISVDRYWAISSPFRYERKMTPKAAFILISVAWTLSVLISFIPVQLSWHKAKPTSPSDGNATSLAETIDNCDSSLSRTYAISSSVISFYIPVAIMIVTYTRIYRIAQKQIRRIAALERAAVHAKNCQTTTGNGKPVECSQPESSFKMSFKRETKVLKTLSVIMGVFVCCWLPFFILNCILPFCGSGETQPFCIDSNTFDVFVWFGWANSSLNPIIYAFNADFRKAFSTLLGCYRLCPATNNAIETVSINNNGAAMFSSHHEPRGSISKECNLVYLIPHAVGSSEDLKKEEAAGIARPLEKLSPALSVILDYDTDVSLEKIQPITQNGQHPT
# D1 agonist: agonists of human D1 dopamine receptor | P21728 | HEK293 T-REx D1 cells, calcium flux, agonist mode | activation, % at 2 µM | 360,000 tested, 1% active | AID 504660
#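 Tetracycline-induced HEK293 TREx D1 cells, force-coupled to calcium signalling, were dye-loaded with a no-wash calcium kit. Compound was pin-added after a 10 s baseline. Fluorescence was read kinetically at 1 cycle/s for 180 s, with calcium rises flagged as agonism.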
# TRHR PAM: TRH receptor (human) allosteric enhancement; P34981; TRHR cells, fluo-8 calcium fluorescence, EC20 TRH enhancement; enhancement, % at 2 µM; 360,000 tested, 0.66% active; AID 493056; in the data active = enhancement above about 30%
#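 TRHR-expressing cells loaded with fluo-8 calcium dye were read kinetically (ex 480/em 530) during compound addition, then stimulated with an EC20 of TRH (10 nM final). Enhancement of the Gq-mediated intracellular calcium response was scored.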
# D1 antagonist: antagonists of human D1 dopamine receptor; P21728; HEK293 TREx D1 cells, calcium flux, dopamine EC80; stronger effect = lower value; activity change, negative = inhibition, % at 10 µM; 360,000 tested, 3.2% active; in the data active = activity change below about -30%
#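 Calcium flux readout: force-coupled, inducible Hek293 Trex D1 line, cells induced overnight at 30 C with tetracycline, dye-loaded 30–90 min at RT. Antagonism scored against EC80 dopamine challenge given 180 s after compound.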
# Numbers stand for hits; n = inactive. Cut-off read from the data, not from the text of the source, unless noted: active = activation above about 30%; inactive = the rest.
SMILES,TRHR agonist,D1 PAM,D1 agonist,TRHR PAM,D1 antagonist
CCC(C)(C)c1ccc(OCCCC[n+]2cccc(C)c2C)c(C(C)(C)CC)c1,n,n,146,n,n
COC(=O)c1cc(NC(=O)c2ccccc2F)cc(C(=O)OC)c1,n,n,n,n,-31.6
Cc1ccnc(NC(=O)c2c(C)oc3ncn(CC(C)C)c(=O)c23)c1,n,n,n,n,n
O=[N+]([O-])c1c(NCCCO)cc(Sc2ccc(Cl)cc2)c2nonc12,n,n,n,n,-40
CC(=O)c1c(C)[nH]c(C(=O)Nc2ccc(Cl)c(S(=O)(=O)N(C)C)c2)c1C,n,n,n,n,-49.9
CCCCC(=O)NC(=S)Nc1cc(C(=O)O)ccc1OC,n,n,n,n,n
NC(=O)NC(Cc1ccccc1)c1ccccc1 (stereo not drawn),n,n,n,n,n
CC(=O)Nc1ccc(-n2cc3c(c2-c2ccc(C)cc2)c(=O)n(C)c(=O)n3C)cc1,n,n,n,n,n
Cc1ccc(NS(=O)(=O)c2ccc(NC(=O)C3CCCO3)cc2)cc1 (stereo not drawn),n,n,39,n,n
COc1cccc(C(CNc2ccc(S(=O)(=O)N3CCN(C)CC3)cc2[N+](=O)[O-])N(C)C)c1 (stereo not drawn),n,n,n,n,n
Cc1cc[n+](CC[n+]2ccc(C)cc2)cc1,n,n,n,n,n
OCCNc1c2ccccc2nc2c(F)c(F)c(F)c(F)c12,n,n,n,n,n
COc1cc(OC)cc(C(=O)N/N=C2/SCC(=O)N2Cc2ccco2)c1,n,n,n,n,n
CCn1c(SCC(=O)N(C)c2c(N)n(Cc3ccccc3)c(=O)[nH]c2=O)nc2ccccc21,n,n,n,31,n
COc1ccccc1NC(=S)N(CCCN(C)C)Cc1cc2cc3c(cc2[nH]c1=O)OCO3,n,n,n,n,n
Cc1nc2scc(C)n2c(=O)c1S(=O)(=O)N1CCN(c2ccc([N+](=O)[O-])cc2)CC1,n,n,n,n,-53.3
C[C@H](NC(=O)C1(c2ccccc2)CCN(C(=O)OC(C)(C)C)CC1)C(=O)N[C@@H](C(=O)O)c1ccccc1,n,n,n,n,n
Cc1nc2ccccc2n1CCOc1ccc(F)cc1,n,n,n,n,n
CCCN1C(=O)/C(=C\C=C2/C=CN(CC)c3ccccc32)SC1=S,n,n,n,n,n
Cn1cc(CN2CCN(Cc3ccc4c(c3)OCO4)CC2)c(-c2ccccc2F)n1,n,n,n,n,-31
CCc1ccc2c(c1)c(=O)c(S(=O)(=O)c1ccc(F)cc1)cn2CC(=O)Nc1ccccc1OC,n,n,n,n,n
CC(=O)Nc1ccc(S(=O)(=O)Nc2cccc(-c3ccc4nncn4n3)c2)cc1,n,n,n,n,n
O=C(COC(=O)c1ccc(O)cc1O)c1ccc2c(c1)OCO2,n,n,n,n,n
Cc1cc2c(n1-c1ccc(C(=O)NCCc3ccc(Cl)cc3)cc1)CCC(C)C2 (stereo not drawn),n,n,n,31.0,n
CCc1ccc(NC(=O)C2CCN(S(=O)(=O)c3c(C)noc3C)CC2)cc1,n,n,n,n,n
SMILES,TRHR agonist,D1 PAM,D1 agonist,TRHR PAM,D1 antagonist
O=C(COc1ccc(Cl)cc1)OCC(=O)N1CCCCCC1,n,n,n,n,-34
Cc1ccc(OCCNCc2ccccc2)c(C)c1,n,n,n,n,n
CC(O)c1nc2ccccc2n1CCOc1ccccc1 (stereo not drawn),n,n,43,n,-46
CCOC(=O)C1CCCNC1=O (stereo not drawn),n,n,n,n,n
CCOC(=O)c1c(C)[nH]c(C(=O)CN2C(=O)NC(C)(c3ccc(C)cc3)C2=O)c1C (stereo not drawn),n,n,53.9,n,n
CCCCOC(=O)c1ccc(NC(=O)COC(=O)C2CSC3(C)CCC(=O)N23)cc1 (stereo not drawn),n,n,n,n,-46
CCOC(=O)C1CCN(c2ncnc3c2c(-c2ccccc2)cn3-c2ccc(C)c(Cl)c2)CC1,n,n,n,n,n
CCOc1ccccc1NC(=O)CSc1nnc(CNC(=O)COc2ccc(Cl)cc2)o1,n,n,n,n,-38
CCCc1c(O)c2ccccc2[nH]c1=O,n,n,n,n,n
COc1ccnc(Oc2ccc(Cl)cc2)c1C#N,n,n,n,n,-35
N#Cc1ccc(S(=O)(=O)N2CCN(Cc3cccs3)CC2)cc1,n,n,n,n,-64
CN(C)CC/C=C1/c2ccccc2Sc2c(O)cc(Cl)cc21,n,n,44,n,-94
COc1ccc(NC(=O)c2cc3c(=O)n(C)c4ccccc4c3s2)cc1Cl,n,n,n,n,-68
CS(=O)(=O)N(CC(=O)N1CCc2ccccc2C1)c1cccc([N+](=O)[O-])c1,n,n,n,32,-78
CCC(CC)COC(=O)C1=C(C)NC(=O)NC1c1ccccc1Br (stereo not drawn),n,n,n,n,n

# Assay outcomes as filed in PubChem BioAssay.
